# Source: PubChem BioAssay AID652126 (The Scripps Research Institute Molecular Screening Center, 2013)
# Where “and” joins values, the source holds several entries; their conditions need not be identical. Equal values may be shown once. Among all 370,000 compounds or so, about 3,700 (1%) were called active.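 The calls were made as follows: active = activation above the mean over all tested compounds plus 3 SD (cut at about 0.9% in these data); inactive = the rest.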 Only a selection was taken, and actives are over-represented in it overall. More than one record can exist for a structure, and the calls need not agree.
# Tested on: Nuclear hormone receptor DAF-12 (Strongyloides stercoralis)
# Assay: S. stercoralis DAF-12 nuclear receptor activators, primary screen, cell-based, luminescence, HEK293, GRIP1 co-expression, lit1-tk-luc (AID 652126);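 also: 0% = DMSO-only wells and 100% = 3 µM delta7-dafachronic acid wells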
# Conditions: HEK293 ssDAF-12/GRIP1 lit1-tk-luc reporter, at 6.8 µM, stronger effect = higher value, % of 3 µM dafachronic acid response
row,Structure (SMILES),activation
1,Clc1ccc(-c2cc(C3CCNCC3)[nH]n2)c(Cl)c1,-1.62% (inactive)
2,O=C(CN1C(=O)C2C3C=CC(C3)C2C1=O)Nc1nc(-c2ccccn2)cs1 (stereo unspecified),0.32% (inactive)
3,CCOC(=O)CSc1nc(C)cc2c1C(=O)OC2,1.04% (active)
4,Cc1ccccc1CN1CCCCC(NC(=O)c2cccc(C#N)c2)C1=O (stereo unspecified),-1.04% (inactive)
5,OC(COc1ccc2ccccc2c1)Cn1cncn1 (stereo unspecified),-0.42% (inactive)
6,COc1ccc(C2c3[nH]c4ccccc4c3CCN2CCCn2cccn2)cc1C (stereo unspecified),0.43% (inactive)
7,COCC(=O)N1CCc2ccc(NC(=O)c3ccccc3Cl)cc2C1,-1.31% (inactive)
8,COC(=O)C1CCN(C(=O)c2cc(=O)[nH]c3ccccc23)CC1,1.33% (active)
9,Cc1ccc(OCc2nc3ccccc3n2C)cc1,0.93% (active)
10,CCn1c(NC(=O)c2nn(C)cc2Br)nc2ccccc21,-0.8% (inactive)
11,CC(C)[C@@H]1NC(=O)c2cc([N+](=O)[O-])cc(I)c2NCCC[C@@H](C(=O)NC(CC(=O)O)C(N)=O)NC(=O)[C@H](CO)NC1=O (stereo partly specified),-1.32% (inactive)
12,Cc1cc(NC(=O)c2ccco2)c(=O)n(Cc2c(F)cccc2Cl)c1,-1.23% (inactive)
13,COc1ccc(NC2=CC(=S)NC(C)(C)C2)cc1,-0.87% (inactive)
14,Cc1ccc2nc(SCc3nnc(-c4ccccc4[N+](=O)[O-])o3)c(C#N)cc2c1,-1.27% (inactive)
15,O=C(CSc1nnc(COc2ccccc2)n1-c1ccc(Cl)cc1)Nc1ccc2c(c1)OCO2,-0.91% (inactive)
16,C=CCn1c(SCC(N)=O)nnc1-c1ccccc1OC,-0.81% (inactive)
17,O=S1(=O)c2c(cccc2N2CCSCC2)Oc2ccccc2CN1Cc1cn(Cc2ccc(F)cc2)nn1,-1.43% (inactive)
18,CC(C)c1cccc(-c2csc(C(O)c3ccccc3)n2)c1 (stereo unspecified),-1.41% (inactive)
19,CC(C)c1ccc(N(C(=O)c2ccco2)C(C(=O)NC2CCCC2)c2cccnc2)cc1 (stereo unspecified),-0.62% (inactive)
20,Cc1ccc(S(=O)(=O)N2CCOCC2)cc1C(=O)OC1CCCCC1=O (stereo unspecified),1.21% (active)
21,CN(C)CC(=O)N[C@@H]1C[C@@H]2O[C@H](CO)CC[C@@H]2O[C@@H]1CCc1ccc(C#Cc2ccccc2)cc1,-1.63% (inactive)
22,Cc1ccccc1NC(=O)COC(=O)c1ccc(Sc2ncn[nH]2)c([N+](=O)[O-])c1,-1.78% (inactive)
23,NNC(=O)C1CCCn2c1nc1sc3c(c1c2=O)CCCC3 (stereo unspecified),1.14% (active)

row,Structure (SMILES),activation
1,COC(=O)C1=CO[C@@H](O[C@@H]2O[C@H](CO)[C@@H](O)[C@H](O)[C@H]2O)C2C1C[C@H](O)[C@@H]2C (stereo partly specified),-1.3% (inactive)
2,COc1ccc(C(=O)Nc2ccnn2C2CCN(Cc3ccncc3)CC2)cc1,-0.78% (inactive)
3,Brc1ccc(C2CC(c3ccccc3)=Nc3ccccc3N2)cc1 (stereo unspecified),0.69% (inactive)
4,CCOC(=O)C1=C(C)NC2=C(C(=O)CC(C)(C)C2)C1c1ccc2c(c1)OCO2 (stereo unspecified),-1.32% (inactive)
5,Cn1c(=O)c2c(nc(NCCNC(=O)c3ccco3)n2Cc2ccccc2F)n(C)c1=O,-0.73% (inactive)
6,COc1ccc(CCNC(=O)CSc2nc3c([nH]2)c(=O)n(C)c(=O)n3C)cc1,-1.12% (inactive)
7,O=C(NC1CCC1)c1ccc(C#CC2CC2)cn1,0.89% (inactive)
8,O=C(Nc1cc(Cl)cc(Cl)c1)OCCN1CCCC12CCC(c1ccccc1)CC2 (stereo unspecified),-1.99% (inactive)
9,COc1ccc(-n2c(COc3ccc(C)cc3)nnc2SCC(=O)Nc2ccc(Oc3ccccc3)cc2)cc1,-1.71% (inactive)
10,CCOC(=O)C1CCN(C(=O)C(C)(C)NC(=O)Nc2ccccc2Cl)CC1,-0.72% (inactive)
11,CN(CCO)c1cccc2c1S(=O)(=O)N(Cc1cn(Cc3ccc(C(F)(F)F)cc3)nn1)Cc1ccccc1O2,-0.96% (inactive)
12,COC(=O)C[C@@H]1C=C[C@@H](NS(=O)(=O)c2cccc(OC)c2)[C@@H](CO)O1,-0.52% (inactive)
13,CC(c1ccccn1)N(C)C(=O)c1ccc2nc(Cc3cccc(Cl)c3)oc2c1 (stereo unspecified),0.07% (inactive)
14,CN(CC#CCC(c1ccccc1)c1ccccc1)C(C)(C)C,1.07% (active)
15,CC(=O)Nc1ccc(NC(=O)COc2ccccc2C(=O)Nc2cccc(Cl)c2Cl)cc1,1.78% (active)
16,Cc1ccc(NC(=O)CSc2nnc(COc3ccccc3C)o2)cc1,-1.56% (inactive)
17,CN(C)c1cc(N)c2ccccc2n1 (tested in a mixture with another compound),-0.25% (inactive)
18,Cc1ccc(-n2c(SCC(=O)Nc3ccc(S(=O)(=O)Nc4nccs4)cc3)nnc2-c2ccccn2)cc1,-0.88% (inactive)
19,COc1ccc(C2CC(c3cccs3)=NN2c2nc(C)c(C(C)=O)s2)cc1OC (stereo unspecified),-0.94% (inactive)
20,O=C(CSc1nnc(-c2ccccn2)n1-c1ccc(Cl)cc1)Nc1ccccc1-c1ccccc1,-1.33% (inactive)
21,C[C@@H]1COc2cccc(N3CCCC3)c2S(=O)(=O)N1C,-1.35% (inactive)
22,CC(CNC(=O)c1ccc(N)cc1)NC(=O)c1ccc(N)cc1 (stereo unspecified),-1.71% (inactive)
23,NC(=O)CSc1c[nH]c2ccccc12,1.11% (active)

row,Structure (SMILES),activation
1,O=C(CSc1nnc(-c2ccccc2)n1Cc1ccco1)Nc1ccccc1-c1ccccc1,-1.67% (inactive)
2,COCCCNC(=O)C[C@H]1C[C@@]2(C(=O)OC)C(=C[C@H](C(C)(C)C)O[C@@H]2C)N(Cc2ccc(Cl)cc2Cl)C1=O,-0.31% (inactive)
3,CCOC(=O)C1CCN(C(=O)C(C)(C)NC(=O)Nc2ccc(F)c(F)c2)CC1,-1.1% (inactive)
4,CC(C)(C)N(CC#CCC(O)(c1ccccc1)C1CCCC1)CCO (stereo unspecified),-0.45% (inactive)
5,COC(=O)CC1CCc2cc(C)cc(C(CC(C)C)NC(=O)[C@H](CC(C)C)NC(=O)OCc3ccccc3)c2O1 (stereo partly specified),-1.68% (inactive)
6,C/C(=N/NC(=O)c1ccc(Br)o1)c1ccc(C)o1,1.57% (active)
7,O=C(NC(=O)c1ccccc1)Nc1ccccc1O,2.39% (active)
8,CCOC(=O)[C@]12CCCCC/C=C\1N(Cc1ccc(OC)cc1)C(=O)[C@H]2CC(=O)NCCCN1CCCC1=O,-0.74% (inactive)
9,CN(C)CCNC(=O)Cc1ccc([N+](=O)[O-])cc1,-0.65% (inactive)
10,CC(NC(=O)c1ccccc1C(=O)O)c1ccc(-n2ccnc2)cc1 (stereo unspecified),0.93% (active)
11,O=C(CNS(=O)(=O)c1ccccc1F)N1CCN(c2ccccn2)CC1,-1.72% (inactive)
12,O=C(CN1C(=O)NC2(CCCCC2)C1=O)NCCC1=CCCCC1,-1.49% (inactive)
13,COc1ccccc1C1=Nc2cccc3cccc(c23)N1,-1.81% (inactive)
14,COC(=O)[C@]12C[C@H](CC(=O)NCc3ccccc3)C(=O)N(CCc3ccc(OC)c(OC)c3)C1=C[C@H](C(C)(C)C)O[C@@H]2C,-1.28% (inactive)
15,COC(=O)C[C@@H]1CC[C@H]2[C@@H](COc3ccc(NS(=O)(=O)CC(F)(F)F)cc3C(=O)N2C)O1,-1.22% (inactive)
16,CCC(=O)Nc1ccc2c(c1)C(=O)N(C)[C@@H]1CC[C@@H](CC(=O)NCCc3ccccc3)O[C@H]1CO2,-0.55% (inactive)
17,CCOC(=O)C(NC(=O)CC(C)C)(Nc1sc2c(c1C(N)=O)CCCC2)C(F)(F)F (stereo unspecified),-0.54% (inactive)
18,C/C(=N\NC(=O)c1cccnc1)c1ccc(-n2ccnc2)cc1,-1.15% (inactive)
19,COc1ccc(Nc2ccc3ccccc3c2)cc1,2.46% (active)
20,CCOC(=O)[C@@]12CN(C(=O)OC(C)(C)C)CC=C1N(Cc1ccc(OC)cc1)C(=O)[C@H]2CC(=O)NCc1ccc(OC)c(OC)c1,-0.75% (inactive)
21,CC1(C)N=C(N)NC(Nc2ccc(Cl)cc2)=N1,-1.4% (inactive)
22,O=C(NC(=S)Nc1cccc2c(O)cccc12)c1cccc(Br)c1,-1.15% (inactive)
23,CCOC(=O)c1c(/N=C/c2cc(C)ccc2O)sc2c1CCC2,-1.3% (inactive)

row,Structure (SMILES),activation
1,COc1cccc(N(CC(=O)NCCSc2ccccn2)S(C)(=O)=O)c1,-1.16% (inactive)
2,S=C(NN=Cc1ccccn1)Nc1ccccn1,1.63% (active)
3,CC(=O)Nc1ccc(S(=O)(=O)Nc2nccc(/C=C/c3ccccc3F)n2)cc1,-0.24% (inactive)
4,CC(NCc1ccco1)C(=O)N1CCCCC1 (stereo unspecified),-1.35% (inactive)
5,COc1ccc(NC(=S)N2N=CCC2c2ccccc2)cc1 (stereo unspecified),0.28% (inactive)
6,CSCCNC(=O)c1ccc2nc(Cc3ccccc3F)oc2c1,1.4% (active)
7,COc1cncc(-c2cnc3sc(NCCc4ccccn4)nn23)c1,-1.45% (inactive)
8,COc1ccc(-c2cc(C(=O)NC(C(=O)O)C(C)C)c(C)o2)cc1OC (stereo unspecified),-0.63% (inactive)
9,O=C(CN1CCCc2ccccc21)NCc1ccc(F)cc1,1.32% (active)
10,OC(COc1ccc2ccccc2c1)CN1CCOCC1 (stereo unspecified),0.96% (active) and -0.96% (inactive)
11,COc1cccc(CNC(=O)CNS(=O)(=O)c2ccc3nc(C)sc3c2)c1OC,-1.81% (inactive)
12,COC(=O)c1sccc1NC(=O)CCC1CCCC1,-0.73% (inactive)
13,CC(=O)Nc1nc2ncccn2c1-c1ccc(C(F)(F)F)cc1,-0.67% (inactive)
14,Cn1c(-c2ccco2)nc2cc3ccccc3cc21,1.86% (active)
15,COC(=O)[C@H](C(C)C)N(CCCc1cn(Cc2ccccc2)nn1)S(=O)(=O)c1ccc(F)cc1Br,-2.17% (inactive)
16,Cc1ccc(NC(=O)c2ccc(Cl)nc2)cc1S(=O)(=O)N1CCOCC1,-1.53% (inactive)
17,Cc1ccsc1/C=N/NC(=O)Cc1cc(=O)[nH][nH]1,1.42% (active)
18,COc1ccc(C(=O)c2c3ccc([N+](=O)[O-])cc3[n+]([O-])n2CCCN)cc1,-1.18% (inactive)
19,CCS(=O)(=O)N1Cc2ccccc2CC1C(=O)Nc1nc2ccc(F)cc2s1 (stereo unspecified),0.55% (inactive)
20,COc1cccc(-c2cc3nc(NCCOc4ccccc4Cl)n(C)c(=O)c3s2)c1,-1.7% (inactive)
21,Cc1cc(Cl)ccc1NNC(=O)c1snnc1C,2.01% (active)
22,C#CCCN([C@H](C(=O)OC)C(C)C)S(=O)(=O)c1ccc(F)cc1Br,-1.1% (inactive)
